Holding throughout (experiment): DAPPL (digital affinity profiling via proximity ligation, sequencing); 10 mM Tris-HCl pH 7.5, 50 mM NaCl, 1 mM DTT, 4% glycerol, room temperature, 30 min; GST-TFs on glutathione beads, 16-mer random dsDNA library, 0.1% formaldehyde crosslink after washing; high values mean tight binding
What all share (settings): protein: recombinant; tags: N-terminal GST; dsDNA, one strand shown

One test has as its target T1, ERF (Homo sapiens, UniProt P50548 1-548).
T1 sequence: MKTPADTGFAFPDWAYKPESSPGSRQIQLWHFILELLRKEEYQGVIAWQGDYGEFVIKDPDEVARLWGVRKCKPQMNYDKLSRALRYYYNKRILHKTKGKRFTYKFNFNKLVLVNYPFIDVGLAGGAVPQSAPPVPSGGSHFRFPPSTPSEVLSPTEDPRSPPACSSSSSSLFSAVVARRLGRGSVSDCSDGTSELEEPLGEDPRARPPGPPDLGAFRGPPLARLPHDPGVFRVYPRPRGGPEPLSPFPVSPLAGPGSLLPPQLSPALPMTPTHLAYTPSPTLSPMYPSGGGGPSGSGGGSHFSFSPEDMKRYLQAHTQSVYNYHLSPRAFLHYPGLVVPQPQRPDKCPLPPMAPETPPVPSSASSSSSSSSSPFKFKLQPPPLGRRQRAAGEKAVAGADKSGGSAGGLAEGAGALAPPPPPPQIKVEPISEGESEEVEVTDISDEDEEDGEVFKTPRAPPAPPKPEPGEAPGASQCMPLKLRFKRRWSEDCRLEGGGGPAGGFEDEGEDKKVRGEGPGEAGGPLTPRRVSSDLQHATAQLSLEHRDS
The essentials:
(§1)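 A tag-only sample was pooled with DNA-barcoded human transcription factors that had been expressed in yeast as GST fusions and captured on glutathione beads. The pools were incubated for 30 min at room temperature with 200 nmole of a random double-stranded 16-mer DNA library in Tris/NaCl/DTT/glycerol buffer, then washed, crosslinked with 0.1% formaldehyde, proximity-ligated (BsaI/T4 ligase, 1 h, 37 °C), PCR-amplified and sequenced on an Illumina NextSeq500. Binding signal is each hexamer's read frequency for a factor divided by its frequency for the tag-only sample.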

The target in another test is T2, ETV3L (Homo sapiens, UniProt Q6ZN32 1-361).
T2 sequence: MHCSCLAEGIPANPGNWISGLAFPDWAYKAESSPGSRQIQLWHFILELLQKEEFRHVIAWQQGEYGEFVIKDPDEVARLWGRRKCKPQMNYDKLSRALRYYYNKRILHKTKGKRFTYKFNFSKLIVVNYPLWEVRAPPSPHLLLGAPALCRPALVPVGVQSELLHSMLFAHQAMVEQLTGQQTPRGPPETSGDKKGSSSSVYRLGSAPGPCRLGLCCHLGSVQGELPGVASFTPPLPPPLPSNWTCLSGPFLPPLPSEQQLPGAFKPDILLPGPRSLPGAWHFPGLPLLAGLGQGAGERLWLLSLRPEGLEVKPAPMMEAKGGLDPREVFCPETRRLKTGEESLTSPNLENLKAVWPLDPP
An outline of the steps:
as §1

The target of the next test is T3, ETS2 (Homo sapiens, UniProt P15036 1-469).
T3 sequence: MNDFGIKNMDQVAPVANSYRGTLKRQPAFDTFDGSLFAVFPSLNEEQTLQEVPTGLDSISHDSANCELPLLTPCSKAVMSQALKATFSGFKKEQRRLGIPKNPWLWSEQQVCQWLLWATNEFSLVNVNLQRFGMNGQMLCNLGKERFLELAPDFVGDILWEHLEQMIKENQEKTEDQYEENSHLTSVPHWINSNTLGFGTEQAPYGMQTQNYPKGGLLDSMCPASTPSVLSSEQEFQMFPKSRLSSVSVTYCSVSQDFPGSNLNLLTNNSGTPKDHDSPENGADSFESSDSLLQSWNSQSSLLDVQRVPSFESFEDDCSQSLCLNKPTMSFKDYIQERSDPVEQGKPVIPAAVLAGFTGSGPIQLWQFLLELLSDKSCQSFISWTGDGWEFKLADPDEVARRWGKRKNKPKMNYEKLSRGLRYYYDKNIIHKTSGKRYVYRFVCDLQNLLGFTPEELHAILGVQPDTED
The essentials: as §1

For another test, the target named is T4, SPDEF (Homo sapiens, UniProt O95238 1-335).
T4 sequence: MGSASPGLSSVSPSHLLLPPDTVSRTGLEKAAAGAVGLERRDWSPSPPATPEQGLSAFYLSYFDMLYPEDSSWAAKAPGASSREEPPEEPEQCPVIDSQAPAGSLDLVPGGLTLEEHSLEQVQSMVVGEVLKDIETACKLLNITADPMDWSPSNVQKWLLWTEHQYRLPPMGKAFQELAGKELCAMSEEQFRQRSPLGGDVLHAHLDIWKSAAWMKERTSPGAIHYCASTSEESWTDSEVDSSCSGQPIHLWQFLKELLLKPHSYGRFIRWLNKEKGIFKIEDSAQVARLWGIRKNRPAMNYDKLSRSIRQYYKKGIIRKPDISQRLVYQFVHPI
The essentials:
as §1

Another test has as its target T5, ELF5 (Homo sapiens, UniProt Q9UKW6-2 1-255).
T5 sequence: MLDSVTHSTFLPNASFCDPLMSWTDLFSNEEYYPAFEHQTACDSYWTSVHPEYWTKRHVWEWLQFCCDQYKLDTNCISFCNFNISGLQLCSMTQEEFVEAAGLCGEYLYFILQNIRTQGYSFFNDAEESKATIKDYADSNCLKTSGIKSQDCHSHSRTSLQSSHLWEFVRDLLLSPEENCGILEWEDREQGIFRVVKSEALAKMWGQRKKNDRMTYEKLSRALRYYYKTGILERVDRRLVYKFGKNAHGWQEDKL
An outline of the steps:
as §1

For a further test, the target named is T6, ETV3 (Homo sapiens, UniProt P41162-2 1-143).
T6 sequence: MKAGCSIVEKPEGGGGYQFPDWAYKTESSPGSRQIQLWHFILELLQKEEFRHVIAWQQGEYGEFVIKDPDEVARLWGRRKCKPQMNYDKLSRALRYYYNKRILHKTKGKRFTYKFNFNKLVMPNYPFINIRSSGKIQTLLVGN
The essentials:
as §1

The next test concerns the target ETV6 (Homo sapiens, UniProt P41212 1-452). The essentials: as §1
In another test the target is T7, ETV7 (Homo sapiens, UniProt Q9Y603 1-341).
T7 sequence: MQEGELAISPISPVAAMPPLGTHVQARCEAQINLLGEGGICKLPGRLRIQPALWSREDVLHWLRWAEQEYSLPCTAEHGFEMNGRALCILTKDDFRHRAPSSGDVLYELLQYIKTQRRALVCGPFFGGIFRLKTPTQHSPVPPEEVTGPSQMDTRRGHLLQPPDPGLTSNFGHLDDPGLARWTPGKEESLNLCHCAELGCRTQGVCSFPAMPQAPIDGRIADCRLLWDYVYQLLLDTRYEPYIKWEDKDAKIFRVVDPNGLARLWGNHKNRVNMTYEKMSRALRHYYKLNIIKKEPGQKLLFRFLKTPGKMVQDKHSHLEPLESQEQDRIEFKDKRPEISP
The essentials:
as §1

ETV6, sequence (P41212 whole entry): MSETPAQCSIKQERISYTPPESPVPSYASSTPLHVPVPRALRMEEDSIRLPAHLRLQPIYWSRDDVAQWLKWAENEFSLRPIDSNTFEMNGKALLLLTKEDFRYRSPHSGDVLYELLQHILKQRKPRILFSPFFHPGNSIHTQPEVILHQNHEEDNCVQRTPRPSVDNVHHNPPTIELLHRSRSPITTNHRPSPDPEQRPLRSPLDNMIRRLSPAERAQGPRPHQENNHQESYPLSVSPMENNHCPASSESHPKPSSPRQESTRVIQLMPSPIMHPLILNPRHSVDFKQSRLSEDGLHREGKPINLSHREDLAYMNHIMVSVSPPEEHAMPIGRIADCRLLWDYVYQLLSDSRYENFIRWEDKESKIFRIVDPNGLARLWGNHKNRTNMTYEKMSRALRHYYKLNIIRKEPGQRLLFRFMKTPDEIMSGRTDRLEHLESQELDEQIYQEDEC

GTTATC: the binding signal with ERF is 1.06 fold enrichment (6-mer frequency, TF over GST control); in the test with ETV3L, 1.07 fold enrichment (6-mer frequency, TF over GST control); with ETS2, 1.14 fold enrichment (6-mer frequency, TF over GST control); with SPDEF, 1.11 fold enrichment (6-mer frequency, TF over GST control); with ELF5, 1.14 fold enrichment (6-mer frequency, TF over GST control); with ETV3 it was 1.07 fold enrichment (6-mer frequency, TF over GST control). Besides, in the test with ETV6, the binding signal is 1.1 fold enrichment (6-mer frequency, TF over GST control).
Take CTCCAG: the binding signal in the test with ERF was 1.2 fold enrichment (6-mer frequency, TF over GST control); with ETV3L, 1.2 fold enrichment (6-mer frequency, TF over GST control); with ETS2, 1.19 fold enrichment (6-mer frequency, TF over GST control); with SPDEF it was 1.16 fold enrichment (6-mer frequency, TF over GST control); with ELF5, 1.15 fold enrichment (6-mer frequency, TF over GST control); with ETV3, 1.23 fold enrichment (6-mer frequency, TF over GST control).
Take CAACGC: the binding signal is 1.05 fold enrichment (6-mer frequency, TF over GST control) in the test with ERF; 1.07 fold enrichment (6-mer frequency, TF over GST control) with ETV3L; 1.07 fold enrichment (6-mer frequency, TF over GST control) in the test with ETS2; 1.08 fold enrichment (6-mer frequency, TF over GST control) in the test with SPDEF; 1.09 fold enrichment (6-mer frequency, TF over GST control) in the test with ETV7; 1.03 fold enrichment (6-mer frequency, TF over GST control) in the test with ETV6.
For CACAAT, the binding signal was 1.18 fold enrichment (6-mer frequency, TF over GST control) with ERF; 1.08 fold enrichment (6-mer frequency, TF over GST control) with ETV3L; 1.13 fold enrichment (6-mer frequency, TF over GST control) with ETS2; 1.07 fold enrichment (6-mer frequency, TF over GST control) with SPDEF; 1.06 fold enrichment (6-mer frequency, TF over GST control) with ELF5; 1.12 fold enrichment (6-mer frequency, TF over GST control) in the test with ETV3. For the same sequence, the binding signal with ETV6 is 1.09 fold enrichment (6-mer frequency, TF over GST control).
Turning to TCACAA, the binding signal was 1.23 fold enrichment (6-mer frequency, TF over GST control) in the test with ERF; 1.14 fold enrichment (6-mer frequency, TF over GST control) with ETV3L; 1.23 fold enrichment (6-mer frequency, TF over GST control) in the test with ETS2; 1.19 fold enrichment (6-mer frequency, TF over GST control) with SPDEF; 1.11 fold enrichment (6-mer frequency, TF over GST control) with ELF5; 1.08 fold enrichment (6-mer frequency, TF over GST control) with ETV3. Further, the binding signal with ETV6 is 1.03 fold enrichment (6-mer frequency, TF over GST control).
GGTCTA: the binding signal was 1.07 fold enrichment (6-mer frequency, TF over GST control) in the test with ERF; 1.11 fold enrichment (6-mer frequency, TF over GST control) in the test with ETV3L; 1.05 fold enrichment (6-mer frequency, TF over GST control) with ETS2; 1.08 fold enrichment (6-mer frequency, TF over GST control) in the test with SPDEF; 1.04 fold enrichment (6-mer frequency, TF over GST control) in the test with ELF5; 1.05 fold enrichment (6-mer frequency, TF over GST control) with ETV3. Moreover, in the test with ETV6, the binding signal is 1.04 fold enrichment (6-mer frequency, TF over GST control).
Take ATGCTG: the binding signal was 1.16 fold enrichment (6-mer frequency, TF over GST control) with ERF; 1.13 fold enrichment (6-mer frequency, TF over GST control) in the test with ETV3L; 1.18 fold enrichment (6-mer frequency, TF over GST control) with ETS2; 1.11 fold enrichment (6-mer frequency, TF over GST control) with SPDEF; 1 fold enrichment (6-mer frequency, TF over GST control) with ELF5; 1.09 fold enrichment (6-mer frequency, TF over GST control) in the test with ETV3. Further, the binding signal with ETV6 is 1.08 fold enrichment (6-mer frequency, TF over GST control).

The values are drawn from paper PMC7862700, “An all-to-all approach to the identification of sequence-specific readers for epigenetic DNA modifications on cytosine”.
